# This is one part of a sample in which hits are shown more often than they occur.
# SF-1 inh = blocks the human nuclear receptor SF-1 | 65,000 compounds, 0.55% hits | AID 525 | inhibition, % at 10 µM | Q13285 | CHO-K1 Gal4-SF-1 LBD luciferase reporter;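 active = inhibition above the mean inhibition of all tested compounds plus 3 SD, cut at about 48% in these data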;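 note: 0% = SF-1 transfected cells with DMSO and 100% = mock-transfected cells lacking SF-1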
# Target sequence (Q13285 whole entry, looked up, the tested form may be a part): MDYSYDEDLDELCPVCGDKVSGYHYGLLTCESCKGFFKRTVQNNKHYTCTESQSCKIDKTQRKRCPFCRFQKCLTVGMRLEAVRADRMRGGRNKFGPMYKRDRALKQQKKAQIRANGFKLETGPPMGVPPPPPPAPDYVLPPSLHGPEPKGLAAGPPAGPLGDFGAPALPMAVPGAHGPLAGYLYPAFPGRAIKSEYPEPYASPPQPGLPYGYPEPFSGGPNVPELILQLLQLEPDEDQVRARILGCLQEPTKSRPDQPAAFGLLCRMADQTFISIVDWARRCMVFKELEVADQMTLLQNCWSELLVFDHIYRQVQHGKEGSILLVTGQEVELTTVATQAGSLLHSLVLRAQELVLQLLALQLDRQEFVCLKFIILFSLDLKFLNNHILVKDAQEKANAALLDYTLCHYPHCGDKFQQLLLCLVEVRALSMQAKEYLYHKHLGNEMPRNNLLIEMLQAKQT
# Numbers without * were called inactive.
SMILES,SF-1 inh
CCOC(=O)NCC(C#CCN(CC)CC)N(CC)CC (stereo not drawn),8
CCC1(CC)C(=O)NC(=O)NC1=NCCc1ccc(O)cc1,4
CC(=O)c1ccc(Nc2ncnc3c2oc2ccccc23)cc1,-89
CCOc1cc(C(=O)Nc2ccc(S(=O)(=O)N3CCOCC3)cc2)cc(OCC)c1OCC,-12
CCC(C(=O)N1CCc2ccccc2C1)n1nc(C)n2c(cc3occc32)c1=O (stereo not drawn),18
O=S(=O)(c1ccccc1)N(C1=NCCS1)S(=O)(=O)c1ccccc1,-6
ONC(=Nc1ccccc1)C(=Nc1ccccc1)NO,7
[O-][N+]1=c2ccc(Nc3ccccc3)cc2=NC12CCCCC2,62*
CC(=O)Cc1nsc(NC(=O)c2cc(-c3cccc(C(F)(F)F)c3)oc2C)n1,-2
COc1ccc(-n2ncc3c(N(C)C4CCCCC4)ncnc32)cc1,74*
Cc1ccc(-n2nc(C)c(C3C(C#N)=C(N)OC4=C3C(=O)CC(C)(C)C4)c2Cl)cc1 (stereo not drawn),-57
Cc1cc(NC(=O)CCCS(=O)(=O)c2nc(-c3cccs3)cc(C(F)(F)F)n2)no1,48*
CCCc1nnc(SCc2ccc(OCC)cc2)n1N,6
CCOCCCNC(=O)CCS(=O)(=O)Cc1ccc(C)cc1,18
CC1CCCN(c2ccc(C(=O)NCC3CCCO3)cn2)C1 (stereo not drawn),-58
CC(=O)NC1Sc2ccccc2N=C1c1ccccc1 (stereo not drawn),-59
CS(=O)(=O)N(CC(=O)NCc1ccncc1)c1cc(Cl)cc(Cl)c1,14
O=C(Nc1cccc(C(F)(F)F)c1)C1CCN(S(=O)(=O)c2cnc[nH]2)CC1,2
O=C(NCc1ccc(F)cc1)C1C2C=CC3(CN(Cc4cccnc4)C(=O)C13)O2 (stereo not drawn),-1
O=C(NCC1CCCO1)c1ccc2nc(N3CCCCC3)sc2c1 (stereo not drawn),-54
CC1(C)CC(OC(=O)c2ccco2)CC(C)(C)N1O,9
COc1cccc(C(=O)Nc2cccc(-c3nnc(-c4ccccc4)o3)c2)c1,-92
O=C(COC(=O)Cn1cnc2ccccc21)NCCC1=CCCCC1,-4
CC1(C)COCN1S(=O)(=O)c1ccc(C(=O)Nc2nnc(-c3ccc(Cl)s3)o2)cc1,65*
CCOc1cc(CNC(=O)CN2C(=O)c3ccccc3S2(=O)=O)ccc1OC,9
SMILES,SF-1 inh
COc1ccc(CC(=O)Nc2ccc(-c3nnc(-c4ccccc4)o3)cc2)cc1OC,77*
CCOC(=O)N1CCN(C(=O)CN(C)S(=O)(=O)c2ccc(OC)c(OC)c2)CC1,0
CC(C)CC(NC(=O)OC(C)(C)C)C(=O)NC(C(=O)N1CCCC1C(N)=O)C(C)C (stereo not drawn),13
O=C(COC(=O)CSCC(=O)N1CCCCC1)Nc1ccc(Cl)cc1,5
O=C(Cn1cnc2ccccc21)NCCCN1CCOCC1,-24
CCC(C)NS(=O)(=O)c1ccc(NC(=O)c2c(-c3ccccc3)noc2C)cc1 (stereo not drawn),-11
N#CC(C#N)=c1ccc2c(c1)NC1(CCCCC1)N=2,65*
Nc1c(C(=O)NCCN2CCOCC2)c2nc3ccccc3nc2n1CCc1ccccc1,16
Cc1nc(NCc2ccco2)c2oc3ccccc3c2n1,18
CCn1c(CNC(=O)c2ccc3c(c2)OCO3)nnc1SCC(=O)Nc1cc(C)ccc1OC,4
Cc1c(NC(=O)CCC2CCCCC2)c(=O)n(-c2ccccc2)n1C,-10
c1ccc(-n2ncc3c(NCCN4CCCCC4)ncnc32)cc1,-69
Cn1nc(C(=O)NCC2CCCO2)c2ccccc2c1=O (stereo not drawn),6
COc1ccc(CCNc2c(C)c(C)nc3ncnn23)cc1,81*
Cc1cc(C)c(C(=O)CSc2n[nH]c(=O)n2C2CC2)cc1C,12
CN=c1scc(C)n1/N=C/c1ccc(O)cc1O,52*
OCCOCCNc1ncnc2c1cnn2-c1ccc(Cl)cc1,-64
O=C1c2ccccc2C(=O)C1c1nccc2ccccc12,60*
COc1nc(OCCNC(=O)Nc2ccccc2)nc(N(C)C)n1,5
COc1ccc2[nH]c3nc(SC(C)C)nnc3c2c1,63*
c1coc(-c2nnc(NC3=NCCC3)o2)c1,-61
CN1Cc2cc(C(=O)c3cc(Cl)cc(CSc4ncccn4)c3O)cnc2NC1=O,50*
O=C(CN1CCN(c2ccccn2)CC1)Nc1cccc(C(F)(F)F)c1,16
Cc1ccc(C(C)C)c(OCCNc2nc3c(c(=O)n(C)c(=O)n3C)n2C)c1,49*
CCCOc1ccc([C@@H]2C3CN(C(=O)OCC)CC=C3C(C#N)=C(N)C2(C#N)C#N)cc1OC (stereo partly drawn),6
SMILES,SF-1 inh
Cc1cc(C)n(-c2nc(C)nc3sc4c(c23)CCC(C)C4)n1 (stereo not drawn),5
c1ccc(-n2c(Cc3cn4ccsc4n3)nnc2N2CCOCC2)cc1,-6
COc1ccc(-c2nc(C)c(C(C)=O)n2O)cc1OC,10
O=C(CNS(=O)(=O)c1ccc(Br)s1)Nc1ccc2c(c1)OCCO2,-27
Cc1ccc(Cn2c(CN3CC(C)OC(C)C3)nc3c2c(=O)n(C)c(=O)n3C)cc1 (stereo not drawn),15
CC1C(O)=C(c2nc3ccccc3[nH]2)C(=N)N1c1ccccc1 (stereo not drawn),-54
COC(=O)c1cc2oc3ccccc3c2n1Cc1ccccn1,7
CCN1C(=Nc2ccc(Cl)cc2)SC/C1=C\C(=O)OC,-2
CCc1c(C)nc(SC)n(CC#N)c1=O,6
COc1ccccc1-c1nnc(Nc2nc3c(OC)cccc3s2)o1,67*
COCCn1c(C)cc(C(=O)CSc2nnc(C)s2)c1C,68*
Cc1cccc(Cn2c(N3CCCCC3C)nc3c2c(=O)[nH]c(=O)n3C)c1 (stereo not drawn),6
Cn1c(SCC(=O)Nc2ccc3c(c2)OCCO3)nnc1-c1ccco1,-16
CC(C)OC(=O)CSc1nnnn1-c1ccc2c(c1)OCCO2,-69
CCN(CC)CCCN1C(=O)C(O)=C(C(=O)c2cc3cccc(OC)c3o2)C1c1ccncc1 (stereo not drawn),-12
c1ccc(OCCOc2ncnc3sccc23)cc1,-53
COc1ccccc1N1CCN(C(=O)C2C3C=CC4(CN(Cc5ccccc5Cl)C(=O)C24)O3)CC1 (stereo not drawn),17
CC(=O)c1c(C)nc2nonc2c1N,4
CCn1c(SCC(=O)c2ccc3c(c2)OCCO3)nnc1C(C)C,-18
O=S(=O)(Nc1ccc2c(c1)nc1n2CCOC1)c1ccc(Cl)cc1,5
CCN1CCc2c(sc3c2c(NCc2ccco2)nc2nnnn23)C1,-2
Nc1nsc2ccccc12,58*
C=CCn1c(C)cc(C(=O)CSc2nnc(Cc3ccccc3)o2)c1C,-14
CCOC(=O)CSc1nc(-c2ccc3c(c2)OCO3)ccc1C#N,-64
COCCNc1ncnc2c1cnn2-c1ccc(Cl)cc1,-68
Cc1oc2cc(O)cc(O)c2c(=O)c1-c1ccc2c(c1)OCCCO2,-50
O=c1[nH]c2ccc(Br)cc2c(-c2ccccc2)c1CN1CCOCC1,10
CCOC(=O)c1cnc(-n2nc(C)cc2C)nc1NCc1ccc2c(c1)OCO2,22
Cc1ccc(-n2nnc3c(SCC(=O)NCc4ccco4)ncnc32)cc1,19
O=C(CC(=O)c1ccccc1)Nc1ccc2c(c1)OCCO2,-61

# Source: PubChem
